About 83,000 compounds went through this panel and 20% of them were active in at least one assay; those are over-represented in the sample as a whole.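 Single-dose data. Exposure time 48 hours. Values below 10 considered active.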 A number with no mark means an inactive call. Activity calls are given as the source filed them.

Experiment in all cases: NCI-60 one-dose screen, 48 h (100 = growth as untreated, 0 = no growth, -100 = all killed)
What all share (conditions): 10 µM

Test [1] concerns SR leukemia.
The test system of test [2] is RPMI-8226 leukemia.
Test [3] has as its system OVCAR-8 ovarian.
Test [4] relates to OVCAR-5 ovarian.
The subject of test [5] is OVCAR-4 ovarian.
Test [6] concerns SK-OV-3 ovarian.
The subject of test [7] is IGROV1 ovarian.
The subject of test [8] is OVCAR-3 ovarian.
In test [9] the test system is HS 578T breast.
Test [10] has as its system NCI/ADR-RES ovarian.

For `O=C(NO)c1ccc(CNc2nc(-c3ccccc3)c3ccccc3n2)cc1`, the growth in test [1] was 15.7%; in test [2], 11.3%; in test [3], 6.42% (active); in [4], -22.4% (active); in [5] it was 32.9%; in [6], -39.1% (active). Also, the growth in [7] was -46.3% (active); in test [8], -11.3% (active); in test [9], 2.21% (active); in test [10], -44.5% (active).
Take `CC(=O)Nc1ccc(-c2cn(-c3cccc(C(=O)Nc4ccc(F)c(C(F)(F)F)c4)c3)nn2)cn1`: the growth in test [1] was 34.6%; in [2] it was 66.6%; in test [3], 2.67% (active); in test [4] it was 89.1%; in test [5], 13.5%; in test [6], 90.8%. The growth in test [7] was 43.2%; in test [8], 24.9%; in [9] it was 7.97% (active); in test [10], 86.3%.
For `CN1C(=O)/C(=C/c2nccs2)SC1=S`, the growth in [1] is 52.3%; in [2], 97.2%; in test [3], 91.5%; in [4], 95.6%; in [5], 84.1%; in [6], 105%. The growth in test [7] was 63.8%; in [8], 114%; in test [9], 86.5%; in test [10], 93.5%.
With `C/C(=N\NC(N)=S)c1ccc(Nc2nc(SC(C)C)nc(-c3ccccc3)c2C#N)cc1`, the growth in test [1] is 79.9%; in [2], 72.3%; in test [3], 30.5%; in [4] it was 75.6%; in test [5] it was 57.7%; in [6] it was 90%. The growth in [7] is 81.3%; in test [8] it was 67.3%; in test [9], 18.7%; in test [10] it was 61.6%.
As for `CCOc1ccc2ncc(C#Cc3cncc(C(=O)Nc4ccc(CN5CCN(C)CC5)c(C(F)(F)F)c4)c3)n2n1`, the growth in test [1] was 1.01% (active); in test [2] it was -13.3% (active); in test [3], -60.9% (active); in test [4] it was -87% (active); in test [5] it was -60.6% (active); in test [6], 45.7%. Besides, the growth was -58.2% (active) in [7], -79.1% (active) in [8] and -28.2% (active) in test [9].
With `O=C(CNc1nc(-c2ccccc2)cs1)Nc1ccc(Br)cc1`, the growth was -18.8% (active) in [1]; -5.37% (active) in [2]; -5.23% (active) in test [3]; -96.3% (active) in test [4]; -49.9% (active) in [5]; 8.41% (active) in test [6]. Also, the growth in test [7] was -75.4% (active); in test [8], -77.7% (active); in test [9], 16.6%; in [10] it was -16.7% (active).
As to `COc1ccc(C2N(c3ccc(Br)cc3)N=C(C(C)=O)N2[C@H]2[C@H](OC(C)=O)O[C@H](COC(C)=O)[C@@H](OC(C)=O)[C@@H]2OC(C)=O)cc1` (stereo not given in full), the growth in test [1] was 75.9%; in test [2] it was 41.1%; in [3] it was 78%; in [4], 85.6%; in test [5] it was 71.6%; in test [6] it was 61.4%. Also, the growth is 77.8% in [7], 73.2% in test [8] and 63.3% in [9].
`C=C1CCC2C3(C)COC(c4ccccc4F)OC3CCC2(C)C1C/C=C1/C(=O)OCC1O` (stereo not given): the growth in test [1] is 11.6%; in test [2], 13.4%; in test [3] it was -54.3% (active); in test [4] it was -42.8% (active); in test [5], 22.2%; in test [6], 26.3%. In addition, the growth in test [7] was -45.8% (active); in test [8], -79.1% (active); in [9], -0.635% (active).
`COc1ccc2ncc(C#Cc3cncc(C(=O)Nc4ccc(CN5CCN(C)CC5)c(C(F)(F)F)c4)c3)n2n1`: the growth in [1] was -26.3% (active); in test [2] it was -26.3% (active); in test [3] it was -49.2% (active); in test [4] it was -94.5% (active); in test [5], -75.2% (active); in test [6], 49.8%. Further, the growth in test [7] is -76.1% (active); in [8], -93.2% (active); in test [9] it was -2.29% (active).
In the case of `COc1cc(C2CC(c3ccc(C)cc3)=Nc3c(N)nc(N)nc3N2)ccc1Oc1nc(Nc2ccc(F)cc2)nc(N(C)C)n1` (stereo not given), the growth in test [1] is 0.613% (active); in test [2], 22.3%; in test [3], 61.2%; in test [4] it was 99.6%; in test [5], 50.9%; in test [6], 100%. Further, the growth in test [7] was 53.8%; in [8], 56.2%; in test [9] it was 57.6%; in test [10], 51.7%.
For the compound `C=C1CCC2C3(C)COC(c4c(F)cccc4F)OC3CCC2(C)C1CC(O)C1=CCOC1=O` (stereo not given), the growth in test [1] is 32.8%; in [2], 12.6%; in [3] it was 7.07% (active); in [4] it was 82.9%; in [5], 60.2%; in [6], 100%. Further, the growth in test [7] was 59.3%; in [8], 38.2%; in test [9], 76.1%; in test [10] it was 11.6%.
On to `CC(C)Sc1nc(NC2CC2)c(C#N)c(-c2ccccc2)n1`, for which the growth in test [1] is 99.8%; in test [2] it was 94.2%; in test [3] it was 30.8%; in test [4], 92%; in test [5], 27.6%; in [6] it was 88.8%. In addition, the growth in test [7] is 74%; in [8] it was 86.5%; in [9], 71.7%; in [10], 57.6%.
Consider `CC1=C(c2cc(-c3ccc(Cl)cc3)c(C#N)c(N)n2)C(c2ccccc2)NC(=S)N1` (stereo not given), for which the growth in test [1] was 2.54% (active); in [2], 9.51% (active); in test [3], 5.74% (active); in [4], 93.5%; in test [5], 81.3%; in [6] it was 126%. For the same compound, the growth in [7] is 65.7%; in test [8], 17.1%; in test [9] it was 75.3%.
On to `CCOC(=O)c1sc(N/N=C(\C)c2ccc3c(c2)Nc2ccccc2S3)nc1C`, for which the growth was 18.8% in test [1]; 20.1% in test [2]; 38.7% in [3]; 30.6% in [4]; 44.1% in test [5]; 68.5% in test [6]. Moreover, the growth in [7] is 39.6%; in test [8] it was 46.1%; in [9], 30.9%; in [10], 28.8%.
Turning to `COc1cc(/C=C/C(=O)c2ccc(NC(=O)CSc3nnc(-c4c[nH]c5ccccc45)n3-c3ccccc3)cc2)cc(OC)c1OC`, the growth in test [1] is 35.3%; in [2], 6.57% (active); in [3], 50.1%; in [4], 108%; in [5] it was 93%; in test [6] it was 121%. The growth in test [7] is 48.8%; in test [8] it was 66%; in test [9], 93.2%.
As to `CCOC(=O)C1=C(N)N(c2ccc(C)cc2)C2=C(C(=O)CC(C)(C)C2)C1c1ccccc1OC` (stereo not given), the growth is 92.1% in [1]; 96.2% in test [2]; 110% in test [3]; 104% in [4]; 108% in test [5]; 103% in [6]. The growth in test [7] was 98.6%; in test [8] it was 118%; in test [9] it was 102%; in test [10], 99.7%.
As for `CCNCCCn1c2c(c3cc(OC)c(OC)cc3c1=O)C(=O)c1cc3c(nc1-2)OCO3`, the growth is -7.45% (active) in [1]; -34.7% (active) in test [2]; -64.5% (active) in test [3]; -88.7% (active) in [4]; 57.9% in [5]; 35.4% in [6]. Moreover, the growth in test [7] was 18.4%; in [8] it was -90.1% (active); in [9], 97.4%; in test [10] it was -30.8% (active).
With `O=C(N=Nc1c(O)[nH]c2ccc(Br)cc12)c1ccc2nc(-c3ccccc3)[nH]c2c1`, the growth in test [1] was -5.76% (active); in test [2], -4.88% (active); in test [3], -94.5% (active); in test [4] it was -5.18% (active); in [5] it was -92.1% (active); in test [6] it was -54.9% (active). Besides, the growth was -39% (active) in test [7], -69.7% (active) in test [8], -25.9% (active) in test [9] and 76.7% in [10].
`COc1ccc(C(=O)CSc2nnc(-c3c[nH]c4ccccc34)n2-c2ccccc2)cc1`: the growth in test [1] was 79.7%; in test [2], 72.7%; in test [3], 15.5%; in test [4] it was 77.4%; in test [5], 0.569% (active); in test [6], 66.3%. Moreover, the growth in test [7] was 60.5%; in test [8], 53.6%; in [9], 15.5%; in test [10] it was 16.3%.
Turning to `Cc1ccc(C(=O)CSc2nnc(-c3c[nH]c4ccccc34)n2-c2ccccc2)cc1`, the growth was 53% in [1]; 58.9% in [2]; 11.3% in test [3]; 13% in test [4]; -15.6% (active) in test [5]; 24% in test [6]. Moreover, the growth is 24.2% in test [7], 65.2% in [8], -0.727% (active) in test [9] and -27.7% (active) in [10].
With `COc1cc(-c2nc3cc(Cl)c(Cl)cc3[nH]2)ccc1OCc1nnc(-c2ccc(Br)cc2)o1`, the growth is -34.4% (active) in test [1]; -23.2% (active) in test [2]; 15.7% in test [3]; 39.6% in test [4]; -92.2% (active) in [5]; -11.1% (active) in test [6]. Also, the growth was 42% in [7], -47.6% (active) in test [8] and -22.5% (active) in test [9].
Regarding `COc1cccc(-c2ccnc(/N=C(\N)Nc3ccc(S(=O)(=O)Nc4nc(C)cc(C)n4)cc3)n2)c1`, the growth was 100% in [1]; 90.1% in [2]; 102% in [3]; 107% in test [4]; 96% in test [5]; 84% in test [6]. Moreover, the growth was 83.4% in test [7], 99.3% in [8], 86.4% in [9] and 103% in [10].
Take `Cc1ccc2nc(COc3ccc(C(=O)NNC(=S)NCCc4ccccc4)cc3)[nH]c2c1`: the growth in [1] is 88.2%; in test [2] it was 87.7%; in [3], 13.1%; in [4], 88.9%; in [5], -4.14% (active); in [6], 83.4%. The growth was 52.9% in test [7], 105% in test [8] and 41.1% in test [9].
Take `Cc1ccc(-c2cc(C(=O)N=Nc3c(O)[nH]c4ccc(Br)cc34)c3ccccc3n2)cc1`: the growth in test [1] was 10.4%; in [2], 60.8%; in test [3], 56.5%; in [4], 99.7%; in test [5] it was 71.9%; in test [6], 107%. Further, the values for the growth in [7], in test [8] and in [9] were 52.9%, 79.2% and 67.5%, respectively.
In the case of `CN1C(=O)N(C)C2SC(N/N=C/c3cccs3)=NC21` (stereo not given), the growth in test [1] is 13.4%; in test [2] it was 51.9%; in test [3] it was 34.4%; in [4], 42.5%; in test [5], 57.9%; in test [6] it was 40.7%. In addition, the growth in test [7] is 36.7%; in test [8] it was -54% (active); in test [9], 25.3%; in [10], -15.2% (active).
As to `COc1cc2c3c(n(CCCN4CCOCC4)c(=O)c2cc1OC)-c1nc2c(cc1C3=O)OCO2`, the growth in test [1] is 12.5%; in test [2] it was 18.7%; in test [3] it was 30.3%; in test [4] it was 37.2%; in test [5] it was 6.71% (active); in [6], -4.15% (active). For the same compound, the growth was 36.7% in test [7], 8.69% (active) in test [8] and 71.6% in test [9].
For the compound `O=C(CSc1nnc(-c2c[nH]c3ccccc23)n1-c1ccccc1)Nc1ccc(C(=O)/C=C/c2ccc(Cl)cc2)cc1`, the growth is 70.8% in test [1]; 4.94% (active) in test [2]; 85.5% in [3]; 98.2% in test [4]; 74.8% in [5]; 80.7% in test [6]. Moreover, the growth in test [7] was 74.7%; in test [8] it was 69.6%; in test [9], 73.2%; in test [10], 92.9%.

Source of the values: PubChem BioAssay (NCI).
